In all, about 18,000 sequences were measured (“log2 normalized intensity”: median about 0.39, highest 2% from about 6.6 on). Many of the other results were omitted from the sample, so the highest values are more common in it than they were.

The test concerns the target T1, HNF4alpha2 (COS-7 nuclear extract) (Homo sapiens, UniProt P41235 1-474).
T1 sequence: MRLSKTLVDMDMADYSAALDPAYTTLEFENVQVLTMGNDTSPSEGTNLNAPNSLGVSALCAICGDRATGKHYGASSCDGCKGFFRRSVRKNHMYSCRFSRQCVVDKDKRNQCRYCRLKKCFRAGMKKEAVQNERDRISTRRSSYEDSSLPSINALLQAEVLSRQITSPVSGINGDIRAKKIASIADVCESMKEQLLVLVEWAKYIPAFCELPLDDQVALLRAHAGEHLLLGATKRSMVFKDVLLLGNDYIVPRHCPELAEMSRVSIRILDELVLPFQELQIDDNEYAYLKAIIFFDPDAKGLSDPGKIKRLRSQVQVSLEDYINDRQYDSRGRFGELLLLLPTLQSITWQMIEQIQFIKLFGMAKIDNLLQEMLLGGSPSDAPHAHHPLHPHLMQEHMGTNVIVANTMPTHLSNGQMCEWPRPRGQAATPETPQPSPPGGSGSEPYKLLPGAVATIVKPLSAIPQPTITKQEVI
The test can be described thus: protein-binding microarray; COS-7 nuclear extract on double-stranded Agilent 4x180k PBM; binding buffer, salt, pH and temperature not given in the material; high values mean tight binding. To be noted: chain copies: 2; label: 3' end of strand 1 on the slide; dsDNA, one strand shown. An outline of the steps: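 Binding signal is the background-corrected, normalized gProcessedSignal calculated by Agilent software. It was measured by applying nuclear extracts of COS-7 cells transiently transfected with a human HNF4α isoform expression vector to a custom Agilent SurePrint G3 4x180k array of ~44,000 double-stranded ~60-nt test sequences in quadruplicate, then imaging bound HNF4α on an Agilent G2565CA scanner at 2-µm resolution.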
For “GGAAACTCCATTTCCTTCTAGCTCCCCAATGCCTAGGGAGATTAGAGTATCGGTCGA”, the binding signal came out at 3.53 log2 normalized intensity.
The result for “TTGAAGTGACTAAATGAGAAGAAATGATGGGCCTAGGGAGATTAGAGTATCGGTCGA” reads 1.69 log2 normalized intensity.
The result for “ATGACCTCTTTTAGTAACTGACTTTAACTTGCCTAGGGAGATTAGAGTATCGGTCGA” reads 1.5 log2 normalized intensity; that for “CATGTGGGTCCAAAGAACATTGCATTCCTTGCCTAGGGAGATTAGAGTATCGGTCGA”, 1.55 log2 normalized intensity.
To “CTAATGGAGAGGATGGGGACAAAGGTCAAGGCCTAGGGAGATTAGAGTATCGGTCGA” belongs 7.24 log2 normalized intensity; to “ATGTGACCTTTTGGACCACAGAGTGACCTGGCCTAGGGAGATTAGAGTATCGGTCGA”, 5.16 log2 normalized intensity; to “CTGTCGTCCCAGGGCAAAGGTCACCAGCTAGCCTAGGGAGATTAGAGTATCGGTCGA”, 6.66 log2 normalized intensity.
Take “ACAAATGAGGGGACAAAGTTCGTGGAAAGTGCCTAGGGAGATTAGAGTATCGGTCGA”: the binding signal came out at 2.91 log2 normalized intensity.
The result for “GAAAAGGCCTGACCTTTGCCCTCTGGCCCTGCCTAGGGAGATTAGAGTATCGGTCGA” reads 9.1 log2 normalized intensity.
To “TTGAAGCAGAGTGTCCCATATCACATTTTAGCCTAGGGAGATTAGAGTATCGGTCGA” belongs 0.955 log2 normalized intensity; to “CTGGCTTTCATTCCACTGACTTGCAACCTTGCCTAGGGAGATTAGAGTATCGGTCGA”, 0.803 log2 normalized intensity; to “CCCACCCCCACGCCCCCCAGCGGAAGTCCAGCCTAGGGAGATTAGAGTATCGGTCGA”, 6.97 log2 normalized intensity.
The result for “ACACAATATTATGTTTTGTTATCTGTGCCAGCCTAGGGAGATTAGAGTATCGGTCGA” reads 1.17 log2 normalized intensity.
As for “ATAGGAGGATTTTATTCAGGTGGCCACTGGGCCTAGGGAGATTAGAGTATCGGTCGA”, the binding signal came to 1.03 log2 normalized intensity.
To “ACTCAGGCATTCTGACCTTTGTCTCCAGGCGCCTAGGGAGATTAGAGTATCGGTCGA” belongs 5.69 log2 normalized intensity; to “CTCCTGGACTTTGGTCTCATGGGCCTAAACGCCTAGGGAGATTAGAGTATCGGTCGA”, 4.65 log2 normalized intensity.
The result for “ATTGACAAAGACCAGTGCTCTTTCTTCTCTGCCTAGGGAGATTAGAGTATCGGTCGA” reads -0.734 log2 normalized intensity; that for “CATCTACCAGCGTAATTCTGGCTCTTTGAGGCCTAGGGAGATTAGAGTATCGGTCGA”, 0.87 log2 normalized intensity.
Regarding “TGGTGCCCTCTGAGTGTTTGACCTTTCACCGCCTAGGGAGATTAGAGTATCGGTCGA”, the binding signal stood at 7.66 log2 normalized intensity.
For “GCAAGCTTGACCTTTGATCCAGGCTCAGTGGCCTAGGGAGATTAGAGTATCGGTCGA”, the binding signal was determined as 7.48 log2 normalized intensity.
To “TTGGTCTGCTGAGTCTCATGATTAGATTGAGCCTAGGGAGATTAGAGTATCGGTCGA” belongs 0.746 log2 normalized intensity.
To “GCAGAATCAAAGGTCAAAATATCTGATCGAGCCTAGGGAGATTAGAGTATCGGTCGA” belongs 3.32 log2 normalized intensity; to “AACCCTTGCACTGCTGGTTTTTGTCAAAGAGCCTAGGGAGATTAGAGTATCGGTCGA”, 0.709 log2 normalized intensity; to “AAGGCTGCAAGCAAACCTGCCCTTTGCTCCGCCTAGGGAGATTAGAGTATCGGTCGA”, 5.57 log2 normalized intensity.
Consider “GCAGTTTAGAGAAAGGGTCAAAGGTTAAGCGCCTAGGGAGATTAGAGTATCGGTCGA”, for which the binding signal stood at 8.4 log2 normalized intensity.
To “TGATGACTTTTGACCCCAGGGGAAACTCCAGCCTAGGGAGATTAGAGTATCGGTCGA” belongs 3.99 log2 normalized intensity; to “GGACTTTGAACCTTGGGTCTGTAATCTCACGCCTAGGGAGATTAGAGTATCGGTCGA”, 7.11 log2 normalized intensity.
For “TAGCCAGACCTGTTCCTCTGCCCCTCATCGGCCTAGGGAGATTAGAGTATCGGTCGA”, the binding signal stood at 1.7 log2 normalized intensity.
To “AGTCTAACTTTGGACTTTTATGTTAAGATCGCCTAGGGAGATTAGAGTATCGGTCGA” belongs 2.25 log2 normalized intensity; to “GCTGTGTCCCACAGGGAAAGTATGGGTCAGGCCTAGGGAGATTAGAGTATCGGTCGA”, 1.12 log2 normalized intensity.
The result for “ACCCACCCACACCTCCCCTTTGTTTAACTTGCCTAGGGAGATTAGAGTATCGGTCGA” reads 2.8 log2 normalized intensity.
To “TGGGTTCAAAGGTCAGAAAAAGCTGACGCCGCCTAGGGAGATTAGAGTATCGGTCGA” belongs 6.84 log2 normalized intensity; to “CCTTACCTCCATTAACTAACCTTTGAACCAGCCTAGGGAGATTAGAGTATCGGTCGA”, 6.78 log2 normalized intensity; to “TCAAAGGTCAGAAAAAGCTGACGCCCCACCGCCTAGGGAGATTAGAGTATCGGTCGA”, 3.28 log2 normalized intensity.
As to “TGCCTGCAGGAGAGAGCAAAGTCCACGCATGCCTAGGGAGATTAGAGTATCGGTCGA”, the binding signal was found to be 6.29 log2 normalized intensity.
“TTTCTCCTCTCTGGGCTTCCATTGTGATTCGCCTAGGGAGATTAGAGTATCGGTCGA”: the binding signal was 1.02 log2 normalized intensity.
The result for “TCCAGCATTCTTTTCCCCATACCAGGCAGTGCCTAGGGAGATTAGAGTATCGGTCGA” reads 2.37 log2 normalized intensity; that for “CACTGAGATAAAAATGGCCAAAGGTTGCCAGCCTAGGGAGATTAGAGTATCGGTCGA”, 2.09 log2 normalized intensity; that for “GGTGGACTTTGGCCGTGAAGCCGTCCTGTCGCCTAGGGAGATTAGAGTATCGGTCGA”, 5.03 log2 normalized intensity.
The result for “CTGGTGTAGTGGGGAGGGCATGGACTTTGGGCCTAGGGAGATTAGAGTATCGGTCGA” reads 5.45 log2 normalized intensity.
To “GGATCGGAACCCCACCCCCACGCCCCCCAGGCCTAGGGAGATTAGAGTATCGGTCGA” belongs 7 log2 normalized intensity; to “CCCCACCCCCACTGCCTGACCCCAAGTAATGCCTAGGGAGATTAGAGTATCGGTCGA”, 6.98 log2 normalized intensity.

The record behind these values is paper PMC10726135, “HNF4α isoforms regulate the circadian balance between carbohydrate and lipid metabolism in the liver”.
